Among all 52,000 compounds or so, about 4,300 (8.3%) were called active. Many of the other results were omitted from the sample, so actives are more common in it than they were. Unmarked numbers belong to inactive results. No stated cut-off is given here; in the data, active means survival mostly below about 52% (no sharp cut-off); inactive means mostly above about 56%.

The experiment concerns DeltatarO mutant. In words: S. aureus survival, RN4220 and DeltatarO strains – OD600, teichoic acid synthesis inhibitors, primary screen (AID 463173). To be noted: S. aureus RN4220 wild type/DeltatarO growth, OD600, 18 h, active compounds read low, screened at 18.75 µg/mL (by protocol).
As for `Cn1c(=O)c2c(nc(N3CCOCC3)n2Cc2ccccc2)n(C)c1=O`, the survival is 52%.
Take `CCOc1ccccc1NC(=O)NCCn1c(=O)oc2ccc(C)cc21`: the survival was 71%.
`CCOc1ccc(NC(=O)CC2C(=O)N(c3ccccc3)C(=O)N2Cc2ccc3c(c2)OCO3)cc1` (stereo not drawn): the survival was 79%.
With `Cc1occc1-c1nnc(SCC(=O)NCc2ccc3c(c2)OCO3)n1CC(C)C`, the survival is 88%.
In the case of `O=C(Nc1ccccc1)c1ccc(F)cc1` it was 76%.
On to `CC(C)Oc1ccc(CSCCN)cc1`, for which the survival was 90%.
In the case of `CCCCC(=O)N1CC(=O)Nc2ccc(F)cc2C1c1ccc(F)cc1` (stereo not drawn) it was 60%; in that of `CCOC(=O)c1c(Nc2ccc(OCC)cc2)nnc(-c2ccccc2)c1-c1ccccc1`, -2% (active).
In the case of `CCOc1ccccc1NC(=O)CSc1ncc(S(=O)(=O)c2ccc(C)c(C)c2)c(N)n1`, the survival is 99%.
Consider `CCn1c(=O)cc(SCC(=O)NCc2ccc(OC)cc2OC)c2ccccc21`, for which the survival is 66%.
In the case of `CCCCCNC(=O)c1ccc2c(c1)ncn2-c1cccc(C)c1` it was 0% (active).
On to `Cc1ccc(CNC(=O)C(=O)NCC(c2cccnc2)N2CCN(c3ccc(F)cc3)CC2)cc1` (stereo not drawn), for which the survival was 73%.
Consider `Cc1ccc(-c2cc(C(=O)Oc3ccccc3)c3cccc(C)c3n2)cc1`, for which the survival is 50%.
As to `COc1ccc(F)cc1NC(=O)C1CCN(c2nc(-c3ccc(OC)c(OC)c3)no2)CC1`, the survival was 48%.
As to `Cc1cc(Nc2cc(Cl)ccc2C)n2nc(Cc3ccccc3)nc2n1`, the survival is 50%.
For the compound `CCc1ccc2nc(N3CCCCC3)c(C#N)cc2c1`, the survival is 88%.
In the case of `O=C(Cc1ccccc1)NC1CC(=O)N(c2ccccc2)C1` (stereo not drawn) it was 87%; in that of `CCCC1=Nc2cc(C(=O)NC3CCCCC3)ccc2Sc2ccc(C)cc21`, 94%.
The value for `CCN(CC)S(=O)(=O)c1ccc(NC(=O)CN(c2ccccc2)S(=O)(=O)N(C)C)cc1` was 69%; that for `Cc1ccc(C)c(NC(=O)Cn2cnc3nc4c(cc3c2=O)CCCC4)c1` was 89%.
The value for `COc1ccc(CN2C(=O)N(c3ccc(F)cc3)C(=O)C2CC(=O)Nc2cc(OC)cc(OC)c2)cc1` (stereo not drawn) was 81%.
For the compound `CCCSc1nnc2[nH]c(=O)cc(C)n12`, the survival is 124%.
Turning to `CCn1c(CC2C(=O)N(C)c3ccc(Br)cc32)nc2ccccc2c1=O` (stereo not drawn), the survival is 70%.
As for `COc1ccc(Cl)cc1NC(=O)C1CCN(S(=O)(=O)c2ccc3c(c2)CC(C)N3C(C)=O)CC1` (stereo not drawn), the survival is 92%.
The value for `CCC(C(=O)Nc1ccc(C(=O)OC)cc1)n1nc(-c2ccc(C)c(C)c2)ccc1=O` (stereo not drawn) was 86%.
With `O=C(NCc1ccccc1F)c1ccc(CSc2nc3cccnc3n2Cc2ccccc2)cc1`, the survival was 75%.
For the compound `COc1ccc(NCc2nc3ccccc3n2CCOc2ccc(C)cc2)cc1`, the survival was 17% (active).
Regarding `O=C(Nc1ccc(F)cc1F)C1CCN(S(=O)(=O)c2ccc3[nH]c(=O)ccc3c2)CC1`, the survival is 83%.
The value for `Cc1ccc(C(=O)COC(=O)c2cccc(NC(=O)c3ccc(Cl)cc3Cl)c2)cc1` was 61%; that for `COC(=O)c1scc(-c2ccc(C)cc2)c1S(=O)(=O)Nc1cccc(Cl)c1C` was 101%.
On to `O=C(NCc1cccs1)c1ccc2c(c1)sc1nc(-c3ccccc3)cn12`, for which the survival is 82%.
Take `CCOC(=O)c1ccccc1NC(=O)c1sc2ccccc2c1Cl`: the survival is 36% (active).
For `Cc1ccc(CN(Cc2cccn2-c2nnc(N3CCCC3=O)s2)C(=O)Nc2ccccc2Cl)cc1`, the survival was 104%.
On to `COc1ccc(C2=CC(c3ccc(F)cc3)n3ncc(C(=O)Nc4ccc(C)cc4)c3N2)cc1` (stereo not drawn), for which the survival was 106%.
For `Cc1ccc(-n2ncc3c(=O)n(Cc4cccc(C(F)(F)F)c4)cnc32)cc1C`, the survival was 93%.
Turning to `COc1ccc(C)cc1S(=O)(=O)NCC(c1cccs1)S(=O)(=O)c1ccc(C)cc1` (stereo not drawn), the survival was 69%.
For the compound `COc1ccccc1-c1nnc(SCC(=O)c2ccc(Cl)cc2)n1-c1ccccc1`, the survival was 1% (active).
In the case of `Cc1ccc(NCc2nnc(SCc3cc(C)ccc3C)o2)c(C)c1`, the survival is 91%.
For `COc1ccc(N(C(=O)c2ccccc2)S(=O)(=O)c2ccc3c(c2)n(C)c(=O)n3C)cc1`, the survival is 89%.
Consider `CCOc1ccc(-n2nc3ccc(NC(=O)Cc4ccccc4)cc3n2)cc1`, for which the survival was 74%.
In the case of `Cc1ccc(S(=O)(=O)c2[nH]c(-c3ccccc3)nc2SCC(=O)O)cc1` it was 78%; in that of `Cc1ccc(-n2cc(C(=O)Oc3cccc(C)c3)c3ccccc3c2=O)cc1`, 69%.
For `COc1cc(OC)cc(C(=O)Nc2cc(-c3nc4ccccc4s3)ccc2OC)c1`, the survival is 42% (active).
In the case of `COc1ccc(-c2c3c(=O)n(C)c(=O)n(C)c3cn2-c2cccc(N)c2)cc1`, the survival was 79%.
On to `Cc1ccc(NC(=O)Cn2ncn3c(cc4ccccc43)c2=O)cc1C`, for which the survival was 73%.
Turning to `Cc1cc(-c2ccc(C)c(S(=O)(=O)N(C(C)C)C3CCCCC3)c2)on1`, the survival was 88%.
As for `COc1cc(CNCCSc2nnnn2C)ccc1OCc1ccccc1C`, the survival was 56%.
On to `CCOC(=O)CSc1nc2sc3c(c2c(=O)n1Cc1ccccc1)CC(C(C)C)OC3` (stereo not drawn), for which the survival was 74%.
Take `O=C(c1cnc(N2CCCCC2)c2ccccc12)N1CCN(c2ccccc2F)CC1`: the survival is 75%.
Regarding `O=C(COc1ccccc1Cl)Nc1ccc(Cl)c(-c2nc3ccccc3o2)c1`, the survival is 51%.
Turning to `Cc1ccc(/C=C(\C#N)C(=O)NC2CCCCCC2)o1`, the survival was 92%.
Take `CSc1ccc(CCNc2ncnc3onc(C)c23)cc1`: the survival was 98%.
As for `CCOC(=O)c1c(C)[nH]c(C)c1S(=O)(=O)N1CCC(C(=O)NCc2ccc(F)cc2)CC1`, the survival was 6% (active).
Consider `COc1ccc(OC)c(CNC(=O)CN2N=C(c3ccc(Cl)cc3)CCC2=O)c1`, for which the survival was 96%.
The value for `Cc1ccc(C)c(N2CCN(c3nc4ccc(C)cc4nc3-n3nc(C)cc3C)CC2)c1` was 102%; that for `O=C(O)CCc1ccco1` was 98%; that for `COC(=O)c1ccc(OCC2c3cc(OC)c(OC)cc3CCN2C(=O)COc2ccc(Cl)cc2)cc1` (stereo not drawn) was 78%.
For the compound `COc1ccccc1NC(=O)CSC1=Nc2ccccc2C2=NC(CC(=O)NCc3ccccc3)C(=O)N12` (stereo not drawn), the survival is 71%.
On to `CN1CCN(C(c2ccccc2Cl)c2sc3nc(-c4ccco4)nn3c2O)CC1` (stereo not drawn), for which the survival was 131%.
As to `CC(C)Cn1cc(NC(=O)N2CCN(c3cccc(C(F)(F)F)c3)CC2)c2ccccc2c1=O`, the survival was 77%.
In the case of `Cc1ccc(CN2CCCn3nc(C(=O)NC(C)C)cc3C2=O)cc1` it was 0% (active).
For `O=C1C(=O)N(C2CCN(C(=O)c3ccc(Cl)cc3)CC2)CCN1Cc1ccc(F)cc1`, the survival was 78%.
Regarding `CCc1[nH]nc2c1C1(C(=O)Nc3ccc(Cl)cc31)C(C#N)=C(N)O2` (stereo not drawn), the survival was 78%.
In the case of `COc1cccc(NC2=CC(c3ccc(C(C)C)cc3)N(c3cccc(OC)c3)C2=O)c1` (stereo not drawn), the survival was 73%.
Consider `Cc1cccc(CN2C(=O)c3ccccc3Sc3ccc(C(=O)NCc4cccs4)cc32)c1`, for which the survival is 93%.
Turning to `COc1ccccc1-c1noc(-c2ccc(NC3CCCC3)c([N+](=O)[O-])c2)n1`, the survival is 43% (active).
For the compound `CCOC(=O)c1c(NC(=O)C2c3ccccc3Oc3ccccc32)sc(C)c1C`, the survival was 12% (active).
With `CC(C)CCNC(=O)CSc1nc2ccccc2nc1Cc1ccccc1`, the survival is 82%.
For the compound `Cc1cc(C)nc(-n2nc(C)c3c2N(Cc2ccccc2F)C(=O)CC3c2ccc(Cl)cc2)n1` (stereo not drawn), the survival is 100%.
With `CCOc1ccccc1CN(CCc1ccc2c(c1)OCO2)Cc1cccc(OC)c1OC`, the survival was 34% (active).
In the case of `CC(=O)N1CCc2c(sc(NC(=O)CSc3ccc(F)cc3)c2-c2nc3ccccc3s2)C1`, the survival is 108%.
The value for `Cc1cccc(-c2nc3c(cnn3-c3ccccc3)c(=O)n2-c2ccc(Cl)cc2)c1` was 56%; that for `Cc1cccc(NC(=O)CSc2nc3c(c(=O)[nH]2)CN(Cc2ccc4c(c2)OCO4)CC3)c1C` was 78%.
Regarding `CCC(Sc1nnc(C)n2c1cc1occc12)C(=O)Nc1ccccc1OC` (stereo not drawn), the survival is 77%.
Take `CCCCOc1ccc(C(=O)Nc2sc3c(c2C(=O)OCC)CCCCC3)cc1`: the survival was 50%.
Take `Cc1cccc(-c2nc3c4ccccc4nc(NCc4ccc(Cl)cc4)n3n2)c1`: the survival was 44% (active).
Turning to `O=C1CCCCCN1Sc1ccccc1`, the survival is 48% (active).
With `Cc1ccc(C(=O)NCC(c2cccnc2)N2CCc3ccccc32)cc1C` (stereo not drawn), the survival was 55%.
In the case of `Cc1ccccc1NC(=O)CN(c1ccc(Cl)cc1Cl)S(=O)(=O)c1ccccc1`, the survival is 44%.
In the case of `Cc1ccc(S(=O)(=O)N2CC=C(c3c(C)n(CC(=O)N4CCCC4)c4ccccc34)CC2)cc1C` it was 72%; in that of `CCCCc1nc2ccccc2c(C(=O)O)c1C`, 75%; in that of `O=C(NCCc1ccc(Cl)cc1)c1ccc2c(c1)N(Cc1ccc(F)cc1Cl)C(=O)CS2`, 49%.
Turning to `CCCn1c(=O)n(-c2cc(Cl)c(OC)cc2OC)c(=O)c2c3c(sc21)CN(C(C)=O)CC3`, the survival was 62%.
As to `COC(=O)c1cc2oc(C)cc2n1CC(=O)Nc1ccc(OC)c(OC)c1`, the survival is 131%.
Take `CC(C)(C)C1CCc2nc(NC(=O)c3cccc(Cl)c3)sc2C1` (stereo not drawn): the survival was 3% (active).
In the case of `CCOC(=O)c1c(NC(=O)/C=C/c2ccc(OCC)cc2)sc2c1CCCC2` it was 36% (active); in that of `Cc1ccc2nc(/C(C#N)=C/c3cccc(Br)c3)[nH]c2c1`, 3% (active); in that of `CCOC(=O)N1CCC(NC(=O)c2ccc3c(c2)N(Cc2ccccc2C)C(=O)c2ccccc2S3=O)CC1` (stereo not drawn), 53%.

For the origin of these results see PubChem BioAssay AID463173 (ICCB-Longwood Screening Facility, Harvard Medical School, 2010).
